Assay outcomes as filed in PubChem.
DAX1 inh-1: DAX1 (NR0B1) inhibition, primary screen | HEK293T StAR-luciferase reporter, SF-1/DAX-1 repression relief | inhibition, % at 6.8 µM | 370,000 tested, 1.1% active;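 active = inhibition above the mean over all tested compounds plus 3 SD, cut at about 3.6% in these data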;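 also: higher inhibition means more luminescence from relief of DAX-1 repression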
ssDAF-12 act: activators of S. stercoralis DAF-12 nuclear receptor; HEK293 ssDAF-12/GRIP1 lit1-tk-luc reporter, luminescence; % of 3 µM dafachronic acid response; activation, % at 6.8 µM; 370,000 tested, 1% active; AID 652126;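 active = activation above the mean over all tested compounds plus 3 SD, cut at about 0.9% in these data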
hgDAF12 agonist: hgDAF-12 agonism, primary luciferase screen; HEK293 GAL4-hgDAF12 UAS-luciferase reporter, agonist luminescence; normalized to butyrate control; activation, % at 6.8 µM; 370,000 tested, 1.8% active;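 active = activation above a cutoff set at the mean of all screened compounds plus 3 SD, cut at about 10% in these data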
hcDAF-12 act: H. contortus DAF-12 activation, primary screen; HEK293 hcDAF-12 lit1-tk-luc reporter, luminescence; 0% DMSO, 100% Δ7-dafachronic acid; activation, % at 6.8 µM; 370,000 tested, 1.4% active;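 active = activation above the mean of all tested compounds plus 3 SD, cut at about 5.5% in these data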
GAA850 FXN act: increases GAA850 frataxin promoter reporter activity; HEK293 lucGAA850 FXN promoter luciferase reporter, 24 h; percent of 10 µM SAHA response; activation, % at 6 µM; 360,000 tested, 0.56% active;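 active = activation above the average of all compounds screened plus 3 SD, cutoff fixed separately per campaign, cut at about 7.5% in these data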
DAX1 inh-2: inhibits human nuclear receptor DAX1; HEK293 Gal4-DAX1 luciferase reporter, luminescence; inhibition, % at 6.75 µM; 340,000 tested, 0.99% active; AID 504766;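 active = inhibition above the mean over all tested compounds plus 3 SD, cut at about 4.2% in these data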;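 also: inhibition shows as a rise in luminescence from relieved DAX1 repression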
Target sequence (P51843 207-470 limits assumed): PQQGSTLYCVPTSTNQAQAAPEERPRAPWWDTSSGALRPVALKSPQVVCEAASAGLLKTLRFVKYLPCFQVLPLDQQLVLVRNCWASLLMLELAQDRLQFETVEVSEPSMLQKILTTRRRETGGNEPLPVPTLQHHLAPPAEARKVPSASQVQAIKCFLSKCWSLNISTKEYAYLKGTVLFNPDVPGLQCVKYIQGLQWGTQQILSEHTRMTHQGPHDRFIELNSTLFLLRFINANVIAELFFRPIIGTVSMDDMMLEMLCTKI
Numbers stand for hits; - = inactive; . = not tested or not shown. Most compounds without a hit are left out; they make up all but 4.5% or so of the library.

SMILES	DAX1 inh-1	ssDAF-12 act	hgDAF12 agonist	hcDAF-12 act	GAA850 FXN act	DAX1 inh-2
O=C(NCCc1ccccc1)c1nc(-c2cccs2)no1	-	-	11	-	-	-
COC(=O)C1=C(C)N(CC(C)C)C(=S)NC1c1cccc(F)c1 (stereo unspecified)	-	1.0	-	-	.	.
Nc1ccc2c(c1)C(=O)c1ccccc1-2	-	-	-	-	-	6.1
COc1cc2c(c(OC)c1OC)-c1ccc(SC)c(=O)cc1C(NC(=O)C(F)(F)F)CC2 (stereo unspecified)	3.7	-	-	-	-	-
CCOC(=O)Nc1ccc2c(c1)C(=NNC(N)=S)c1ccccc1-2	-	-	-	-	-	-
Cc1c(-n2c(O)c(C3=c4ccccc4=NC3=O)sc2=S)c(=O)n(-c2ccccc2)n1C	-	-	-	5.6	-	-
CCC(C)N=CC1=C(O)C(C(=O)OC)C(C)(C)CC1=O (stereo unspecified)	-	-	-	-	-	-
COC(=O)[C@H]1C[C@@]2(C3C=CC=C3)c3ccccc3N[C@H]2N1	-	-	-	-	.	.
S=C(SSC(=S)N1CCOCC1)N1CCOCC1	-	-	-	-	.	.
COCC(=O)Nc1ccccc1-c1ccccc1	-	-	11	-	-	-
COc1ccc(CN2CCN(C(=O)Cn3c(=O)oc4cc(Cl)ccc43)CC2)c(OC)c1OC	-	-	-	-	-	-
Cn1c(O)c(N=NC(=O)c2cc(-c3cccs3)nc3ccccc23)c2ccccc21	-	-	-	-	-	-
COc1cccc(C(CC2=CCCCC2)NC(=O)C(F)(F)F)c1 (stereo unspecified)	-	-	-	-	.	.
CCOc1ccccc1N=Cc1c(O)c2ccccc2oc1=O	-	-	-	-	-	-
Cc1cccc(C(=O)Nc2ccccc2SCC(=O)Nc2ccc(C)c(Cl)c2)c1	-	-	-	6.5	-	-
N#Cc1ccc(-c2nc3ccc(Cl)cn3c2Cc2cccc(F)c2)cc1	-	-	-	-	.	.
Nc1c2c(=O)[nH]c(O)cc2nn1-c1ccccc1	-	1.2	-	-	-	-
COc1cccc(C(=O)NCCC2=CCCCC2)c1	-	-	12	-	-	-
Cc1c(C(=O)Nc2nccs2)oc2c(Cl)cccc12	-	1.3	-	-	-	-
CCCCC(=O)N/C(N)=N/c1nc2ccccc2o1	-	-	12	-	-	16
O=C(CN(CCc1ccccc1)S(=O)(=O)c1ccccc1)N1CCOCC1	-	-	-	-	.	.
CC(Cl)C(=O)N1CCC(C(=O)NC2CCCc3ccccc32)CC1 (stereo unspecified)	-	-	-	-	.	.
Cc1cc(C)c2c(N)c(C(=O)N/N=C/c3cccnc3)sc2n1	-	-	-	-	-	.
O=C(NCCc1ccccc1)C1CCN(C(=O)c2ccc([N+](=O)[O-])cc2)CC1	-	0.9	-	-	-	-
O=C(O)c1ccc2cccc(O)c2n1	-	-	-	-	-	.
SMILES	DAX1 inh-1	ssDAF-12 act	hgDAF12 agonist	hcDAF-12 act	GAA850 FXN act	DAX1 inh-2
CN(CC(=O)Nc1cc(Cl)ccc1C#N)C1CCS(=O)(=O)C1 (stereo unspecified)	-	-	-	-	-	-
Cc1ccc(-c2nnc(NC(=O)COc3ccc(F)cc3Cl)o2)cc1C	.	-	-	-	.	.
CCCCCCNC(=O)c1ncn[nH]1	-	-	-	-	-	5.0
CN(C)CCSc1nnc2[nH]c3ccccc3c2n1	-	1.1	-	-	-	-
CCOC(=O)[C@]12CCC=C1N(Cc1ccccc1)C(=O)[C@H](CC(=O)N1CCOCC1)C2	4.3	-	-	-	.	.
Cc1cnc(NC(=O)CCN2C(=O)C3CCCCC3C2=O)s1 (stereo unspecified)	-	-	-	-	-	6.7
Cc1ccc(NC(=O)c2ccc3[nH]c(=O)c(=O)[nH]c3c2)nc1	-	-	-	-	-	-
Cc1ccc(C(=O)C(OC(=O)CCC(=O)Nc2cccc(C)c2)c2ccccc2)cc1 (stereo unspecified)	-	-	-	-	-	4.7
CCOc1cc(OCC)cc(C(=O)N2CCC[C@@H]2C(=O)N2CCC[C@@H]2C(=O)NCc2ccccc2Cl)c1	-	1.0	-	-	.	.
O=C(CN1CCOc2ccccc21)NCc1ccccc1	-	-	-	5.8	-	-
Cc1ccc(-c2csc(NC(=O)c3ccco3)n2)cc1C	-	-	-	-	-	4.3
O=C(Cn1c(=O)c(=O)n(Cc2ccccc2)c2ccc(Cl)cc21)NCC1CCCO1 (stereo unspecified)	-	-	-	-	-	4.6
Cc1ccc(NC(=O)/C=C/c2ccc(Cl)cc2)nc1	-	-	-	-	-	-
O=c1c2ccccc2nnn1COc1cccc2ccccc12	-	1.1	-	-	-	-
Cn1c(CC(=O)NNC(=O)c2ccc(Cl)nc2)nc2ccccc21	-	-	-	-	-	-
CC1=NN(c2ccccc2C)C(=O)C1	-	1.9	-	-	-	-
Cc1cccc(C(=O)N(c2ccccn2)C(C)c2ccco2)c1 (stereo unspecified)	-	-	-	-	-	-
COC(=O)[C@]12C[C@H](CC(=O)NCc3ccc(C)o3)C(=O)N(Cc3ccc(Cl)cc3Cl)C1=C[C@H](COCc1ccccc1)O[C@@H]2C	-	-	-	-	.	.
Cc1ccc(OCC(=O)Nc2ccc(C)c(F)c2)c([N+](=O)[O-])n1	3.7	-	-	-	-	-
O=C(CCCC(=O)Nc1ccccc1Br)N/N=C/c1c(F)cccc1Cl	-	-	-	-	-	-
CCCCN1C(=O)C(=O)NC[C@@H]1CC1CCCCC1	-	-	-	-	.	.
O=C(N[C@H](Cc1ccccc1)C(=O)NCc1ccc2c(c1)OCO2)[C@H]1O[C@@H](n2ccc(=O)[nH]c2=O)[C@H](O)[C@@H]1O	-	-	-	-	.	.
CCOC(=O)C1(Cc2ccccc2)CCN(Cc2ccnc3ccccc23)CC1	-	-	-	-	.	.
COc1ccccc1NS(=O)(=O)c1cccc(C(=O)NCC(c2ccccc2OC)N2CCCC2)c1 (stereo unspecified)	4.3	-	-	-	-	-
O=C(O)c1cccc([N+](=O)[O-])c1C(=O)Nc1ccc2ccccc2c1	-	1.8	-	6.5	-	-
SMILES	DAX1 inh-1	ssDAF-12 act	hgDAF12 agonist	hcDAF-12 act	GAA850 FXN act	DAX1 inh-2
Cc1ccc2nc(-c3ccc(SCC(=O)O)nc3)[nH]c2c1	-	-	-	-	-	-
CC(C)CC(=O)Nc1ccc(-c2cn3cccnc3n2)cc1	-	-	-	-	-	-
CCn1c(=O)c2cc(C(=O)N3CCN(C)CC3)sc2c2ccccc21	-	-	-	-	-	-
O=C(/C=C/NNC(=O)c1ccccc1)c1ccccc1	-	-	-	-	-	-
CCOC(=O)c1[nH]c2ccccc2c1NC(=O)c1cc(OC)c(OC)c(OC)c1	-	-	-	-	-	-
O=C(NCc1ccccc1)C1(C(=O)C2CC2)CC(c2ccccc2C(F)(F)F)=NO1 (stereo unspecified)	-	-	-	-	.	.
